Measured values from the supplement of paper PMC6555819.

How the values were obtained:
Assay in all cases: PBM binding z-score (relative to random genomic background probes); higher = stronger binding; sequences stand for … in GC…GCGATTGACAGCGTAGAATGAAGG
[1] = tested on: PPARg:RXRa DBDmut IVT, anti-RXR (DBD mutation: RXRa K156A/R161A, NR concentration 270 nM, RXRa partner concentration 90 nM)
Summary of the method: (§1)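 Antibodies against each partner of ligand-free nuclear receptor dimers (one per run) detected binding on custom Agilent 4×180K protein-binding microarrays after 1 h incubation. The double-stranded probes had 34-nt variable regions carrying direct-repeat seeds, single-nucleotide variants, half-site ablations and random human genomic background sequences. Binding z-scores, from regression-normalized fluorescence, use the random background probes as reference.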

[2] = tested on: PPARg:RXRa IVT, anti-PPARg (NR concentration 270 nM, RXRa partner concentration 90 nM)
Summary of the method: as §1

[3] = tested on: PPARg DBDmut:RXRa IVT, anti-PPARg (DBD mutation: PPARg1 K132A/R137A, NR concentration 270 nM, RXRa partner concentration 90 nM)
Summary of the method: as §1

[4] = tested on: PPARg DBDmut IVT, anti-PPARg (DBD mutation: PPARg1 K132A/R137A, NR concentration 270 nM)
Summary of the method: as §1

[5] = tested on: PPARg homodimer (NR concentration 180 nM)
Summary of the method: as §1

[6] = tested on: PXR:RXRa (NR concentration 270 nM, RXRa partner concentration 90 nM)
Summary of the method: as §1

[7] = tested on: PXR homodimer (NR concentration 270 nM)
Summary of the method: as §1

[8] = tested on: RARa:RXR (NR concentration 270 nM, RXRa partner concentration 90 nM)
Summary of the method: as §1

[9] = tested on: RARa homodimer (NR concentration 270 nM)
Summary of the method: as §1

[10] = tested on: RARb:RXRa (NR concentration 270 nM, RXRa partner concentration 90 nM)
Summary of the method: as §1

| Sequence | PBM binding z-score [1] | PBM binding z-score [2] | PBM binding z-score [3] | PBM binding z-score [4] | PBM binding z-score [5] | PBM binding z-score [6] | PBM binding z-score [7] | PBM binding z-score [8] | PBM binding z-score [9] | PBM binding z-score [10] |
| --- | --- | --- | --- | --- | --- | --- | --- | --- | --- | --- |
| GATAGAGGGTCAAGGCCAGAGTACGCGTATTGAT | 2.88 | 3.71 | 0.404 | 0.208 | 1.98 | 2.84 | 0.414 | 3.34 | 0.0585 | 4.12 |
| GCAGACAGGTGAAACGCTGGTAACTCAGGGTGGC | 0.871 | 0.415 | -0.505 | -0.62 | -1.22 | -0.38 | -0.927 | 0.0217 | -0.662 | 0.668 |
| CGTCCAAGGTCAATGCTAAGTCAGTGAAAGCATT | 2.98 | 3.34 | 0.647 | -0.584 | 2.4 | 3.51 | 0.823 | 4.32 | 0.642 | 5.01 |
| ACAGACAGGTGAGTGAAGGTAACTGAGCTGGACG | 0.252 | 0.903 | -0.468 | -0.756 | -0.197 | 0.0727 | -0.00734 | 0.487 | -0.0985 | 0.632 |
| GCATATAGGTAATACAAGGTGAAAGTACGATTGT | 3.58 | 3.44 | 1.47 | 0.563 | 0.701 | 0.648 | 0.0601 | 1.84 | 0.78 | 0.387 |
| AGAACGAGGGCAATTAGTTGATAGCACGGGTGGC | 3.45 | 2.65 | 0.442 | -0.255 | 0.218 | 0.729 | 1.02 | 0.412 | 0.215 | 2.06 |
| TATGCTAGGTCAGTTGGTCAGCTAACGAGCTGCC | 1.61 | 2.75 | 1.5 | 0.759 | 0.0439 | 0.247 | -0.553 | 0.47 | -0.649 | 3.04 |
| CGAACTAGGTCAGAACAGGACTGTGAAGGATGAT | 7.08 | 7.13 | 0.747 | 0.194 | 0.61 | 0.118 | -0.184 | 0.787 | 0.123 | 2.71 |
| CAAAGTAGGTCAAAGGTCAAAGTCGAGCCAACCA | 8.81 | 9.31 | 4.15 | 2.43 | 4.72 | 7.22 | 2.39 | 8.98 | 3.23 | 5.92 |
| ATCTCTAGGTAACACTCAGTTCAGTGAAGAACGC | 3.97 | 2.95 | 1.8 | 2.07 | 1.13 | 1.94 | 2.42 | 1.13 | 1.39 | 1.06 |
| CCTACTGGGCCAAAAAGGTCATTTATGCCGATAA | 3.34 | 3.95 | 0.881 | -0.177 | 3.37 | 4.67 | 3.36 | 4.88 | 1.02 | 3.7 |
| TCATATAGGTAAAGGTGAAATTCGAACGATATGA | 3.77 | 3.94 | 1.35 | 1.08 | 0.745 | 0.895 | 0.378 | 1.54 | 0.597 | 1.77 |
| CCAACTGGGGCAGAAAGGTTACCATACCATCCGG | 3.25 | 3.34 | 0.0349 | -0.823 | 0.624 | 1.1 | 0.0955 | 1.98 | -0.139 | 2.03 |
| ATCTCTAGGTAAAGTTCAGTAAAAGATCGATAGA | 2.04 | 2.45 | 1.82 | 0.984 | 2.05 | 2.07 | 2.09 | 1.42 | 2.26 | 2.82 |
| TCTGCTAGGGCAGTTGGTCAGCTAACGAGCTGCC | 1.38 | 0.996 | -0.206 | -0.384 | -0.702 | -0.671 | -0.958 | -0.138 | -1.3 | 1.14 |
| CGAACTAGGTCAGAACAGGACAGCGAAGGATGAT | 6.88 | 7.17 | 2.58 | 2.2 | 1.18 | 0.861 | -0.18 | 1.86 | 0.0245 | 2.88 |
| CGTCCAAGGTCAGGGTCAGTGAAAGAGACTCGAA | 2.17 | 3.09 | 0.335 | -0.416 | 2.66 | 3.7 | 0.71 | 4.22 | 1.34 | 5.2 |
| CCTCGGAGGACAGAAGGTCAGAGCGGTCCGCTTT | 0.0292 | -0.0958 | -1.49 | -1.9 | 1.2 | 1.91 | -0.289 | 1.91 | 0.122 | 3.18 |
| TCTGCTAGGTCAGTTGGTCAACTAACGAGCTGCC | 2.83 | 3.32 | 0.661 | 0.786 | -0.104 | 0.269 | -0.861 | 0.622 | -0.954 | 3.27 |
| GCATCTAGGTAATACAAGGTGAAAGTCCGATTGT | 4.35 | 3.42 | 0.512 | 0.835 | 0.218 | 0.368 | -0.443 | 0.737 | -0.154 | 0.5 |
| TCTTGTAGAGCAGCAGGTTAAGAAAGCTGGCCAA | 1.09 | 0.666 | -0.321 | -1.03 | -0.986 | -0.26 | -1.07 | -0.139 | -0.879 | -0.156 |
| GGAACGAGGGCAAAGTTGATAGCGTCTGTCGACG | 4.61 | 4.26 | 0.324 | -0.0322 | 0.905 | 1.2 | -0.0837 | 1.7 | -0.604 | 2.48 |
| ACCTCTAGGTAAAAGTTCAGTGAATCCCGAGGAT | 2.11 | 3.3 | 0.37 | 0.231 | 0.975 | 1.54 | 1.16 | 1.11 | 0.0645 | 2.08 |
| ACTCGCAGGCCAAGTTTGGGTCACTCAAACAAAG | 0.227 | 0.485 | -0.206 | -0.189 | 0.897 | 0.84 | -0.477 | 1.47 | -0.257 | 1.89 |
